Compound activity: PubChem, National Center for Advancing Translational Sciences (NCATS)
D2 ag-1: activates the human D2 dopamine receptor; DiscoveRx PathHunter D2 beta-arrestin, luminescence, 90 min; 100% = 57 uM dopamine signal; activation, % (test concentration not listed); actives 0.084% (n = 360,000); AID 624465; in the data active means activation above about 40%; inconclusive means between about 15% and that limit
Target sequence (P14416 whole entry, looked up): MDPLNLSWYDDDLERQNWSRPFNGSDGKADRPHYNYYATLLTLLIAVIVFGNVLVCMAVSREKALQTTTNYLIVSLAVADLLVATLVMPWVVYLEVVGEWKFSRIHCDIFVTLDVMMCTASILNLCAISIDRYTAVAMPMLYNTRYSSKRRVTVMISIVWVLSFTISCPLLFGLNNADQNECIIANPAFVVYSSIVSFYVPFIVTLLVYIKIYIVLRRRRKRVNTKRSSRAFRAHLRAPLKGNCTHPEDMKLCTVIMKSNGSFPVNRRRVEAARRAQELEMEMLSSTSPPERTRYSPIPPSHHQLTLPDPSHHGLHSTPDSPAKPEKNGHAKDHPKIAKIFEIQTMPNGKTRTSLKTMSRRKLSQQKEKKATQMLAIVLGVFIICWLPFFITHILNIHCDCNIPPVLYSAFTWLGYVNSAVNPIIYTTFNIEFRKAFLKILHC
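DiscoveRx PathHunter D2 beta-arrestin cells (2,100/well) attached overnight, then compound-stimulated 90 min at 37 C in HBSS/10 mM HEPES/0.1% Tween-20 buffer; beta-galactosidase complementation read by luminescence after 1 h at ambient temperature. Dopamine 57 uM final (EC100) as control.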
D2 PAM-1: positive allosteric modulators of human D2 dopamine receptor. DiscoveRx D2 beta-arrestin cells, luminescence, 90 min; 100% = 57 uM dopamine signal. P14416. actives 0.23% (n = 360,000). potentiation, % (test concentration not listed); in the data active means potentiation above about 50%; inconclusive means mostly about 30% to 49%
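PathHunter D2 cells, attached overnight at 37 deg C, received compound in DMSO plus dopamine at EC20 (50 nM final) for 90 min at 37 deg C. Beta-arrestin recruitment was read as luminescence after 1 h with detection reagent at ambient temperature.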
D2 PAM-2: D2 dopamine receptor (human) potentiation; HEK293 T-REx D2, calcium flux, EC20 dopamine potentiation; P14416; potentiation, % at 10 µM; actives 0.34% (n = 340,000);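 active means potentiation over 3 SD above the plate norm, cut at about 30% in these data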; further: 0% is about no effect
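Potentiation of an EC20 dopamine calcium response measured kinetically over 180 s, after a preceding 180 s compound-only read flagging agonists. Cells: inducible Hek293 Trex D2 line, 4000/well, cultured overnight at 30 C before dye loading.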
D2 ag-2: D2 dopamine receptor (human) agonism. activation, % at 2 µM. P14416. actives 0.53% (n = 340,000). HEK293 T-REx D2 cells, calcium flux agonist mode. AID 485358;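 active means activation over 3 SD above normal in the single-dose calcium agonist read, cut at about 30% in these data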; further: 0% is about no effect
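In this primary screen, compounds producing a positive calcium signal within 180 s of addition to tetracycline-induced, force-coupled HEK293 Trex D2 cells are flagged; cells are dye-loaded with a no-wash calcium kit beforehand.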
D2 antag: antagonists of human D2 dopamine receptor | HEK293 TREx D2 cells, calcium flux, dopamine EC80 | inhibition, % at 10 µM | actives 2% (n = 340,000) | AID 485344; in the data active means inhibition above about 30%; inactive means below that, where a call was filed; further: 0% is about no effect
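In this primary screen, negative modulation is detected by tracking calcium flux after an EC80 dopamine challenge in inducible HEK293 T-REx D2 cells preexposed to test compound for 180 s.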
The depositor's hits bear a star; ? = inconclusive; . = no result given; ! = not active in a repeat. Rows were chosen to be rich in hits. Some 2.4% of all compounds tested hit in one or more screens of this group.

SMILES	D2 ag-1	D2 PAM-1	D2 PAM-2	D2 ag-2	D2 antag
OC(COc1ccc2cc(Br)ccc2c1)CN1CCN(c2ccccn2)CC1 (stereo not given)	41*	?	26	-2	-4
COc1cccc(C(=O)c2ncc(C(F)(F)F)cc2Cl)c1	1	-2	36*	-1	-6
CCOC(=O)N1CCN(C(=O)CN(c2ccc(C)cc2C)S(=O)(=O)c2ccccc2)CC1	.	.	-14	-1	.
COC(=O)CC(NS(=O)(=O)c1cccs1)c1ccc2c(c1)OCO2 (stereo not given)	4	-7	3	0	14
O=C(NCCC1=CCCCC1)c1cccc(S(=O)(=O)N2CCCCC2)c1	0	-10	3	0	0
C/C(=N/NC(=O)CN(c1ccccc1)S(=O)(=O)c1ccccc1)c1ccccc1O	1	-78	-17	1	52*
Cc1ccc(NC(=O)COC(=O)c2cccc3c2C(=O)c2ccccc2C3=O)c(C)c1	10	56*	-9	-1	-16
COc1ccccc1NC(=O)C(C)OC(=O)C1COc2ccccc2O1 (stereo not given)	1	-2	-2	0	-6
COc1ccc(OC)c(NC(=O)c2ccc(CN3CCc4ccccc4C3)cc2)c1	-3	-27	-20	0	41*
Cc1nc(C)n(CC(C)C(=O)N2CCN(S(=O)(=O)c3ccccc3)CC2)n1 (stereo not given)	-2	-1	-15	-1	32*
CCCCN(C=O)c1c(CC)nc2c(OCC3CCCCC3)cccn12	-5	-7	.	.	.
Cc1[nH]c2ccccc2c1/C=N/NC(=O)c1cccc(F)c1	-9	-6	-7	-1	-12
COc1ccc(C2OC[C@H]3O[C@H](O)[C@H](NC(C)=O)[C@@H](O)[C@@H]3O2)cc1 (stereo not given in full)	7	8	1	2	53*
Cc1nn(CC(=O)NCCCN2CCN(C)CC2)c(=O)c2cc(-c3ccccc3)nn12	2	-16	30*	0	4
COc1ccc(C(CCN2CCCC(C)C2)c2c(OC)cc(OC)c3c2OC(=O)CC3c2cc(OC)c(OC)c(OC)c2)cc1 (stereo not given)	2	-23	-27	0	52*
C=CCNC(=O)c1ccccc1NC(=O)COc1ccccc1	-2	-6	-2	0	59*
Oc1ccc(Nc2nc(-c3ccc4ccccc4c3)cs2)cc1	.	.	-1	1	3
Nc1ccn([C@H]2CC[C@@H](CO)O2)c(=O)n1	-2	-3	5	0	37*!
COc1ccccc1N1CCN(C2CCN(C3CCC(c4ccccc4)CC3)CC2)CC1 (stereo not given)	.	.	-26	-1	45*
c1ccc2c(c1)CCN(CCCNc1nc3ccccc3n3cnnc13)C2	-7	-10	-26	0	70*
O=C(NCCCN1CCCCC1)c1ccc2c(c1)NC(=O)c1ccccc1S2	1	-9	-18	0	11
COC(=O)Cn1c(O)c(N=NC(=O)CNC(=O)c2ccncc2)c2ccccc21	-4	-7	-1	0	-17
CCCSc1ncc(Cl)c(C(=O)Nc2sc3c(c2C(=O)NCC)CCCC3)n1	.	.	7	0	.
C=C(C)C(=O)Nc1cccc(C2=NOC3(C2)C[C@@H](C(N)=O)N(C(=O)c2cc([N+](=O)[O-])cc([N+](=O)[O-])c2)C3)c1 (stereo not given in full)	12	84*	11	0	-14
COc1cc(/C=C2\CC/C(=C\c3cc(OC)c(O)c(OC)c3)C2=O)cc(OC)c1O	4	-6	9	2	-11
SMILES	D2 ag-1	D2 PAM-1	D2 PAM-2	D2 ag-2	D2 antag
O=C(NCc1ccncc1)C(=O)NCC(c1ccco1)N1CCN(c2ccccc2F)CC1 (stereo not given)	7	-1	-12	34*	1
Cc1cc(C(=O)N/N=C/c2c(C)nn(-c3ccccc3)c2C)c(C)o1	2	-6	8	-1	-30
O=C(Nc1ccccc1)C1COc2ccccc2O1 (stereo not given)	0	-12	-10	0	5
CC(C)(C)c1ccc(NC(=O)c2ccccc2)c([N+](=O)[O-])c1	-3	-6	33*	3	15
c1nc(N2CCCC2)c2[nH]cnc2n1	-3	-7	-1	-1	-10
O=C1C(NS(=O)(=O)c2cccs2)=C(N2CCN(Cc3ccccc3)CC2)C(=O)c2ccccc21	7	-18	-23	-1	39*
CC1CCN(C(=O)c2cccc(NC(=O)c3nsc4ccccc34)c2)CC1	.	.	4	.	.
CCCn1c(SCC(=O)N2c3ccccc3CC2C)nnc1-c1ccco1 (stereo not given)	-1	-6	43*	1	-21
CC1(C)CC(=O)C(C(C2=C(O)CC(C)(C)CC2=O)c2ccc([N+](=O)[O-])cc2)C(=O)C1 (stereo not given)	0	-8	3	0	33*
O=S1(=O)NC(=NCc2ccccc2)c2ccccc21	-3	5	-7	0	30*
CCOC(=O)C1=C(C)N=C2SC(C)C(=O)N2C1c1ccc(OC(C)=O)c(OC)c1 (stereo not given)	-2	-3	38*	0	11
COc1ccc(-c2cc3c(=O)n(CC(=O)NCCCN4CCC(Cc5ccccc5)CC4)ncn3n2)cc1	-5	-56	-26	0	89*
CC(C)(C)c1ccc(OC(=O)N2CCOCC2)cc1	3	-3	-5	0	32*
COc1ccc(OC)c(NC(=O)Cn2ccn(-c3ccc(F)cc3)c(=O)c2=O)c1	.	.	-11	0	.
O=C(Nc1cccc(F)c1)c1ccc2oc(=O)n(Cc3ccccc3)c2c1	.	.	2	2	.
COc1ccc(CN2CCC(C(=O)Nc3ccc(Oc4ccccc4)nc3)CC2)cc1F	-1	-15	-1	2	11
Cc1cccc(CNC(=O)C2CCCN(S(=O)(=O)c3cn(C)cn3)C2)c1 (stereo not given)	.	.	-2	0	.
Cn1c(=O)cc(OCCCC(=O)NCCCN2CCN(Cc3ccccc3)CC2)c2ccccc21	-2	-19	-14	-1	-23
COc1ccccc1C(=O)Nc1nc(-c2ccc(S(=O)(=O)N3CCOCC3)cc2)cs1	9	56*	5	1	2
COc1ccccc1NC(=O)Cn1c(O)c(N=NC(=O)c2ccccc2O)c2ccccc21	?	9	-4	4	55*
CCOC(=O)NN1C(=O)c2ccccc2NC1c1ccccn1 (stereo not given)	-19	-10	.	1	38*
COc1ccc(N2CC(NC(=O)/C=C\c3ccc4c(c3)OCO4)CC2=O)cc1 (stereo not given)	.	.	-1	-1	.
Cc1cccc(C)c1OC(=O)C(c1ccccc1)c1ccccc1	-3	1	10	0	-10
Cc1ccccc1NC(=O)Cc1nc(COC(=O)c2nccnc2N)cs1	-1	-8	.	.	.
Cc1cccc(-n2ccnc2SCC(=O)Nc2ccccc2C(F)(F)F)c1	.	.	11	-2	.
Cc1cccc(N2CCN(C(=O)C3CCN(S(=O)(=O)c4cn(C)cn4)CC3)CC2)c1C	.	.	2	0	.
Cc1cc(C)cc(NC(=O)Nc2ccc3nc(N4CCN(C)CC4)cc(C)c3c2)c1	.	.	2	0	.
COc1ccc(NC2=CC(=O)CC(c3ccccc3)C2)c(OC)c1 (stereo not given)	-1	-3	-5	-1	31*
